PubChem BioAssay
Records with an inconclusive call do not appear. Activity calls are given as the source filed them.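 The calls were made as follows, unless noted: active = normalized viability below 100% at a tested concentration; inactive = the rest.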

Columns and labels:
[1] = growth inhibition of DIPG glioma cells, dose response, cell-based, SU-DIPG-XVII, MIPE5.0, CellTiter-Glo, qHTS (AID 1347060; cut-off not given, nearly all actives have AC50 up to about 26 µM;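 as to AC50: cells exposed to compound for 48 hours before viability readout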); settings: SU-DIPG-XVII viability, CellTiter-Glo ATP luminescence
[2] = growth inhibition of DIPG glioma cells, dose response, cell-based, SU-DIPG-XIII, MIPE4.0, CellTiter-Glo, qHTS (AID 1347061; cut-off not given, nearly all actives have AC50 up to about 37 µM;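 also: cells exposed to compound for 48 hours before readout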); settings: SU-DIPG-XIII viability, CellTiter-Glo ATP luminescence
[3] = growth inhibition of DIPG glioma cells, dose response, cell-based, JHH-DIPG-1, MIPE4.0, CellTiter-Glo, qHTS (AID 1347062; cut-off not given, nearly all actives have AC50 up to about 27 µM;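 as to AC50: cells exposed to compound for two days before readout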); settings: JHH-DIPG-1 viability, CellTiter-Glo ATP luminescence
[4] = growth inhibition of DIPG glioma cells, dose response, cell-based, SU-DIPG-IV, MIPE4.0, CellTiter-Glo, qHTS (AID 1347063; cut-off not given, nearly all actives have AC50 up to about 30 µM;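 also: compound exposure lasted 48 hours before the viability readout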); settings: SU-DIPG-IV viability, CellTiter-Glo ATP luminescence
[5] = growth inhibition of DIPG glioma cells, dose response, cell-based, SU-DIPG-XIII, MIPE5.0, CellTiter-Glo, qHTS (AID 1347064; cut-off not given, nearly all actives have AC50 up to about 23 µM;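 as to AC50: cells exposed to compound for 48 hours before the viability read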); settings: SU-DIPG-XIII viability, CellTiter-Glo ATP luminescence
[6] = viability loss in pontine glioma line – cell-based, SU-DIPG-XXV, MIPE5.0, CellTiter-Glo, qHTS, dose response (AID 1347065; cut-off not given, nearly all actives have AC50 up to about 26 µM;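 also: cells exposed to compound for 48 hours before ATP readout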); settings: CellTiter-Glo ATP luminescence
[7] = SU-DIPG-VI glioma cell viability, MIPE4.0 library, CellTiter-Glo luminescence, qHTS (AID 1347066; cut-off not given, nearly all actives have AC50 up to about 30 µM;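 also: cells exposed to compound for 48 hours before readout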); settings: CellTiter-Glo ATP luminescence
[8] = JHH-DIPG-1 glioma cell viability, MIPE5.0 library, CellTiter-Glo luminescence, qHTS (AID 1347067; cut-off not given, nearly all actives have AC50 up to about 26 µM;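 also: cells exposed to compound for 48 hours before readout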); settings: JHH-DIPG-1 glioma viability, CellTiter-Glo ATP luminescence
[9] = SU-DIPG-XXV glioma cell viability, MIPE5.0 library, qHTS (AID 1347068; cut-off not given, nearly all actives have IC50 up to about 30 µM;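 as to IC50: cells exposed to compound for 48 hours before viability readout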)
[10] = sensitizers of A549 cells to miR-34 induction, primary screen, imaging, A549 dox-inducible miR-34, nuclei and caspase counts (AID 1347080;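 active = compounds whose cell count with miR-34 switched on is under 0.7 times the count with it off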); settings: A549 miR-34 inducible, Hoechst nuclei count, 48 h
[11] = modifiers of HSF1 nuclear foci, imaging, Selleck Cancer Library (AID 1347162; in the data active = plate-normalised HSF1 focus index below about 0.46); settings: human cells, at 10 µM; SSMD: measured here: HSF1 foci SSMD mean; cell count: measured here: cell number; plate-normalised HSF1 focus index: stronger effect = lower value
[12] = survival rescue of mitochondrial mutant cells in low glucose, primary screen, MELAS cybrids, Rieske KO mouse fibroblasts, CellTiter-Glo (AID 1508586;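 active = mean z-score across replicates of 1.96 or higher in either the MELAS or the Rieske mutant cell line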;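 also: z relative to plate mean and SD of compound and empty wells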)
[13] = ovarian cancer cell viability with rucaparib, profiling panel, oncology-focused library, rucaparib conditional (AID 1508598); settings: patient-derived ovarian cancer cells, CellTiter-Glo viability, 144 h, stronger effect = lower value
[14] = stronger effect = lower value, cell number ratio, induced over uninduced
[15] = measured here: relative caspase fold change +Dox/-Dox
[16] = measured here: total cells with miR-34 induction, stronger effect = lower value
[17] = measured here: total cells without miR-34 induction
[18] = MELAS cybrid survival, CellTiter-Glo 48 h, stronger effect = higher value
[19] = Rieske KO mouse fibroblast survival, CellTiter-Glo 72 h

O=C(NCCS(=O)(=O)c1ccc(C(F)(F)F)cn1)c1ccc(Cl)cc1
inactive: outcome [1] | outcome [2] | outcome [3] | outcome [4] | outcome [5] | outcome [6] | outcome [7] | outcome [8] | outcome [9] | fold change [10, 14] 0.87 | plate-normalised HSF1 focus index [11] 1.2 | z-score [12, 18] -0.369
7080: cell count [11]
0.351: fold change [10, 15]
3.34: SSMD [11]
0.00298: z-score [12, 19]
7940: cell count [10, 16]
9120: cell count [10, 17]

COc1ccc(S(=O)(=O)Nc2cc(-c3c(O)ccc4ccccc34)c(O)c3ccccc23)cc1
inactive: outcome [9]
active: AC50 [1] 105 nM | AC50 [2] 13200 nM | AC50 [3] 18700 nM | AC50 [4] 7430 nM | AC50 [5] 3320 nM | AC50 [6] 2350 nM | AC50 [7] 4690 nM | AC50 [8] 2950 nM

CCC(=O)O[C@]1(C(=O)CO)CC[C@H]2[C@@H]3CCC4=CC(=O)CC[C@]4(C)[C@H]3CC[C@@]21C
inactive: outcome [1] | outcome [2] | outcome [3] | outcome [4] | outcome [5] | outcome [6] | outcome [7] | outcome [8] | outcome [9]

CC1(C)SCCN(S(=O)(=O)c2ccc(OCC#CCO)cc2)[C@H]1C(=O)NO
inactive: outcome [1] | outcome [2] | outcome [3] | outcome [4] | outcome [5] | outcome [6] | outcome [7] | outcome [8] | outcome [9]

CC1=C(CO)C(=O)O[C@@H]([C@@H](C)[C@H]2CC[C@H]3[C@@H]4C[C@H]5O[C@]56[C@@H](O)C=CC(=O)[C@]6(C)[C@H]4CC[C@]23C)C1
active: AC50 [1] 1480 nM | AC50 [2] 1870 nM | AC50 [3] 1180 nM | AC50 [4] 332 nM | AC50 [5] 1050 nM | AC50 [6] 1480 nM | AC50 [7] 743 nM | AC50 [8] 1320 nM | IC50 [9] 2350 nM

CN1CCN(Cc2ccc(NC(=O)Nc3ccc(Oc4cc(NC(=O)C5CC5)ncn4)cc3)cc2C(F)(F)F)CC1
active: AC50 [1] 468 nM | AC50 [2] 5900 nM | AC50 [3] 118 nM | AC50 [4] 235 nM | AC50 [5] 525 nM | AC50 [6] 417 nM | AC50 [7] 2960 nM | AC50 [8] 372 nM | IC50 [9] 417 nM

COc1cccc2nc(-c3cccs3)nc(NN3C(=O)C=C(C)C3=O)c12
active: AC50 [1] 833 nM | AC50 [2] 10500 nM | AC50 [3] 16600 nM | AC50 [4] 296 nM | AC50 [5] 2090 nM | AC50 [6] 1660 nM | AC50 [7] 3720 nM | AC50 [8] 2350 nM | IC50 [9] 7420 nM

c1cc(CN2CCCNCCNCCCNCC2)ccc1CN1CCCNCCNCCCNCC1
inactive: outcome [1] | outcome [2] | outcome [3] | outcome [4] | outcome [5] | outcome [6] | outcome [7] | outcome [8] | outcome [9]

Cn1cc(-c2ccc3nnc(Sc4ccc5ncccc5c4)n3n2)cn1
inactive: outcome [1] | outcome [2] | outcome [3] | outcome [4] | outcome [5] | outcome [6] | outcome [7] | outcome [8] | outcome [9] | fold change [10, 14] 0.884 | plate-normalised HSF1 focus index [11] 1.11 | z-score [12, 18] -0.396 | viability ([13]; at 0.000305 µM, OCI-C5x cells, with rucaparib 10 µM, 100% = cells with rucaparib alone) 127% | viability ([13]; at 0.000305 µM, OCI-C5x cells, without rucaparib) 127% | viability ([13]; at 0.00122 µM, OCI-C5x cells, with rucaparib 10 µM, 100% = cells with rucaparib alone) 135% | viability ([13]; at 0.00122 µM, OCI-C5x cells, without rucaparib) 125% | viability ([13]; at 0.00122 µM, OCI-P5x cells, with rucaparib 20 µM, 100% = cells with rucaparib alone) 111% | viability ([13]; at 0.00488 µM, OCI-C5x cells, with rucaparib 10 µM, 100% = cells with rucaparib alone) 132% | viability ([13]; at 0.00488 µM, OCI-C5x cells, without rucaparib) 125% | viability ([13]; at 0.00488 µM, OCI-P5x cells, with rucaparib 20 µM, 100% = cells with rucaparib alone) 112% | viability ([13]; at 0.00488 µM, OCI-P5x cells, without rucaparib) 102% | viability ([13]; at 0.0195 µM, OCI-C5x cells, with rucaparib 10 µM, 100% = cells with rucaparib alone) 126% | viability ([13]; at 0.0195 µM, OCI-C5x cells, without rucaparib) 122% | viability ([13]; at 0.0195 µM, OCI-P5x cells, with rucaparib 20 µM, 100% = cells with rucaparib alone) 110% | viability ([13]; at 0.0195 µM, OCI-P5x cells, without rucaparib) 103% | viability ([13]; at 0.0781 µM, OCI-C5x cells, with rucaparib 10 µM, 100% = cells with rucaparib alone) 120% | viability ([13]; at 0.0781 µM, OCI-C5x cells, without rucaparib) 124% | viability ([13]; at 0.0781 µM, OCI-P5x cells, with rucaparib 20 µM, 100% = cells with rucaparib alone) 103% | viability ([13]; at 0.0781 µM, OCI-P5x cells, without rucaparib) 110% | viability ([13]; at 0.313 µM, OCI-C5x cells, with rucaparib 10 µM, 100% = cells with rucaparib alone) 126% | viability ([13]; at 0.313 µM, OCI-C5x cells, without rucaparib) 123% | viability ([13]; at 0.313 µM, OCI-P5x cells, with rucaparib 20 µM, 100% = cells with rucaparib alone) 107% | viability ([13]; at 0.313 µM, OCI-P5x cells, without rucaparib) 106% | viability ([13]; at 1.25 µM, OCI-C5x cells, with rucaparib 10 µM, 100% = cells with rucaparib alone) 131% | viability ([13]; at 1.25 µM, OCI-C5x cells, without rucaparib) 124% | viability ([13]; at 1.25 µM, OCI-P5x cells, with rucaparib 20 µM, 100% = cells with rucaparib alone) 105% | viability ([13]; at 1.25 µM, OCI-P5x cells, without rucaparib) 104% | viability ([13]; at 5 µM, OCI-C5x cells, with rucaparib 10 µM, 100% = cells with rucaparib alone) 157% | viability ([13]; at 5 µM, OCI-C5x cells, without rucaparib) 114% | viability ([13]; at 5 µM, OCI-P5x cells, without rucaparib) 100%
7210: cell count [10, 16]
0.75: z-score [12, 19]
1.79: SSMD [11]
8160: cell count [10, 17]
7530: cell count [11]
0.78: fold change [10, 15]
active: viability ([13]; at 0.000305 µM, OCI-P5x cells, with rucaparib 20 µM, 100% = cells with rucaparib alone) 97.6% | viability ([13]; at 0.000305 µM, OCI-P5x cells, without rucaparib) 94.3% | viability ([13]; at 0.00122 µM, OCI-P5x cells, without rucaparib) 98.6% | viability ([13]; at 5 µM, OCI-P5x cells, with rucaparib 20 µM, 100% = cells with rucaparib alone) 91.5%
